# Assay outcomes: PubChem, National Center for Advancing Translational Sciences (NCATS)
# Sampled rows, rich in hits. Any-hit rate of the full collection: about 6.7%.
# SW480 rereplic – DNA re-replication induction in SW480 cells. SW480 DNA re-replication, Hoechst DNA content imaging, 48 h. AID 624297. Potency, µM (top dose mostly 46.1 µM), without a hit: at the top dose re-replication activation, actives largely listed as activators. actives 1.8% (n = 340,000); note: % of control where 0% means no effect; nearly all actives have a fitted effect of over 55% in size
#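 Quantitative HTS format with DMSO vehicle controls; 48 hr drug incubation at 37 C, then 40 min Hoechst staining and scanning imager measurement at 405 nm excitation.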
# KB-V1 MDR tox – kills drug-selected multidrug resistant KB-V1 cells; KB-V1 MDR cells viability, CellTiter-Glo, 72 h; Potency, µM (top dose mostly 46.1 µM), hits mostly cytotoxic; actives 3.4% (n = 400,000); note: % is set by controls: 0 for no effect and ±100 for the full control effect; nearly all actives have a fitted effect of over 60% in size
#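 Potencies derive from concentration-effect curves fitted to normalized luminescence (CellTiter-Glo) of KB-V1 cells treated for 72 h at 37 degrees C in phenol-red-free DMEM containing 10% FBS.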
# PINK1 modulator – PINK1 expression modulation; PINK1 immunofluorescence, high-content cytometry, 24 h; Potency, µM (series often up to 76.6 µM), without a hit: at the top dose activation (PINK1 increase), usual class: activators; actives 0.2% (n = 410,000); active = well fitted activation curve with a large enough effect; inconclusive = small, poorly fitted or top-dose-only effect; cell line not stated here; note: % of control where 0% means no effect; nearly all actives have a fitted effect of over 65% in size
#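 Decision-based qHTS: stable cells, 24 h exposure to five compound concentrations, CCCP as control. Fixed cells stained for PINK1 plus nuclear, mitochondrial and cell markers, cytometer read.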
# MCF10A rerep – DNA re-replication induction in MCF 10a cells; Potency, µM (top dose mostly 46.1 µM), without a hit: top-dose activity, positive = re-replication, hits mostly activators; actives 2.9% (n = 350,000); MCF 10A DNA re-replication, Hoechst nuclear intensity, 48 h; note: % of control where 0% means no effect; nearly all actives have a fitted effect of over 50% in size
# KB-3-1 cytotox – kills parental KB-3-1 adenocarcinoma cells; KB-3-1 viability, CellTiter-Glo ATP luminescence, 72 h; Potency, µM (doses to about 46.1 µM), hits mostly cytotoxic; actives 1.4% (n = 400,000); note: % is set by controls: 0 for no effect and ±100 for the full control effect; nearly all actives have a fitted effect of over 60% in size
#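 Parental KB-3-1 adenocarcinoma cells in phenol-red-free DMEM with 10% FBS were pin-treated with compounds at several concentrations, incubated 72 h at 37 °C, and viability read by CellTiter-Glo luminescence; concentration-effect curves were fitted after normalization.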
# The depositor's hits bear a star; i = inactive; ? = inconclusive; / = not tested or not shown; ! = a repeat was not active; [ ] = another dose, or the depositor's remark. Unless noted, calls come from the whole dose curve; as a rule, active = well fitted curve in the direction sought with a large enough effect; inconclusive = small, poorly fitted or top-dose-only effect, or another doubt; inactive = no such curve, though single readings can be large; an effect the other way counts as inactive or inconclusive. Potency is the fitted concentration of half-maximal effect.
SMILES,SW480 rereplic,KB-V1 MDR tox,PINK1 modulator,MCF10A rerep,KB-3-1 cytotox
COCCCNCCCOc1ccc(C(C)(C)c2ccccc2)cc1,?,?,?,15%,i
COc1c(C)cc(Br)cc1C(=O)Nc1cccc(NC(=O)c2ccco2)c1,-2%,3.3µM*,-1%,?,i
Nc1nc(Nc2ccccc2)nc2ccccc12,-8%,?,2%,0%,?
Cc1ccc(NC(=O)N2N=C(c3ccc(F)cc3)CC2c2ccc(F)cc2)cc1 (configuration not stated),5.2µM*,23µM*,?,6%,i
O=C(Nc1ccccc1)C1C2CCC3C(CCC21)C3(Cl)Cl (configuration not stated),13%,i,2%,12%,i
Cc1[nH]c2ccccc2c1/C=C/c1nc2ccccc2c(=O)n1-c1ccc([N+](=O)[O-])cc1,-4%,?,?,11%,i
Cc1ccc(C)c(OCCC(=O)N2CCN(S(=O)(=O)c3cc(C)ccc3C)CC2)c1,9%,?,2%,?,?
COc1ccc(CNC(=O)c2cccn2-c2nnc(N3CCCCC3)s2)c(OC)c1,/,i,0%,/,i
O=C(CCS(=O)(=O)c1ccc(Br)s1)Nc1cc(C(F)(F)F)cc(C(F)(F)F)c1,/,?,-1%,/,i
CCn1c(C)cs/c1=N\S(=O)(=O)c1ccccc1,-4%,i,1%,-4%,i
Cn1ncc2ccc(-c3ccc4ncnc(NCc5cccs5)c4c3)cc21,/,i,/,/,?
COc1ccc(C2CC(c3cccc(F)c3)=NN2c2ccc(S(N)(=O)=O)cc2)cc1 (configuration not stated),2.3µM*,i,-1%,2.1µM*,?
CCOC(=O)CNC(=S)N(Cc1cccs1)C1CCCCC1,-41%,7.3µM*,0%,-1%,i
COc1cccc(CNC(=O)[C@@H]2CCCN2C(=O)[C@H]2CCCCN2)c1,/,i,1%,/,i
COc1ccccc1NS(=O)(=O)c1cc(NC(=O)Nc2ccccc2)ccc1N1CCCCC1,2%,?,2%,1%,i
CCOC(=O)N1CCN(C(=O)c2ccc3c(=O)n(Cc4ccc(Cl)cc4)c(=S)[nH]c3c2)CC1,-4%,13µM*,3%,?,23µM*
COc1ccc(-c2nc(C(=O)Nc3cccc(C(C)=O)c3)nn2-c2ccccc2Cl)cc1,/,i,-1%,/,i
CCCC(c1nnnn1CC1CCCO1)N1CCN(c2cc(Cl)ccc2C)CC1 (configuration not stated),19%,?,5%,5.2µM*,?
O=C(Nc1cc(F)cc(F)c1)Nc1nnc(-c2ccncc2)s1,/,i,/,/,i
COC(=O)c1c(NC(=O)COc2ncnc3ccccc23)sc(C)c1C,-6%,15µM*,1%,-3%,i
Cc1ccc(-n2ncc3c(NCCO)ncnc32)cc1Cl,/,5.8µM*,0%,/,i
COC(=O)/C(=C\Nc1ccc(Cl)cc1Cl)NC(=O)c1ccc(Cl)cc1Cl,19%,?,1%,12µM*,?
Cc1ccccc1Nc1nc(N)nc(CSc2nc3ccccc3c(=O)n2C)n1,9%,16µM*,5%,?,i
COc1ccc(CCN2CCC(Nc3nc4ccccc4n3Cc3ccc(F)cc3)CC2)cc1,3.7µM*!,21µM*,0%,4.6µM*,?
CN(C(=O)c1cccnc1)c1nc(-c2ccccc2)cs1,-2%,21µM*,1%[38.3 µM],1%,i
SMILES,SW480 rereplic,KB-V1 MDR tox,PINK1 modulator,MCF10A rerep,KB-3-1 cytotox
CCOc1cc(C2C(C#N)=C(N)OC(C)=C2C(C)=O)c(Br)c(Br)c1OC(C)C (configuration not stated),8.2µM*,15µM*,-1%,16µM*,?
Cc1ccc(S(=O)(=O)N2CCCCC2)cc1NC(=O)C1CCC1,6%,23µM*,0%,10%,i
COc1ccccc1NC(=O)CN(C)S(=O)(=O)c1ccc2c(c1)c(=O)n(C)c(=O)n2C,/,i,0%,/,i
CC(=O)Nc1ccc(N/C=C/C(=O)c2ccc(Cl)cc2)cc1,-7%[9.22 µM],i,11µM*,1%,i
Cc1onc(-c2ccccc2)c1C(=O)NC(=S)NNC(=O)c1ccc(O)cc1O,-2%,3.3µM*,?,?,4.6µM*
COc1ccc(CN(C)C(=O)C(Cc2ccccc2)NC(=O)c2ccccc2)cc1F (configuration not stated),?,?,-2%,?,?
CC(=O)/C(=C(/O)c1ccccc1)c1nc2ccccc2[nH]1,-5%,i,2%,-5%,i
CCCCC(=O)N(C)c1c(CC)nc2c(OCC(=O)C(C)(C)C)cccn12,/,i,-1%,/,i
CC1(C)N=C(N)N=C(N)N1c1cccc(CC(=O)Nc2ccccc2)c1,/,i,-1%,/,i
CC(=O)N1c2ccccc2C(C)=CC1(C)C,-14%,i,0%,-5%,i
O=c1c2cc(C(F)(F)F)ccc2sn1-c1ccccc1,/,21µM*,?,/,?
COc1ccc(-c2c[n+]3c4n2CCCCC4=C(c2ccc(Br)cc2)C3)cc1,15%,i,?,?,i
CCOC(=O)c1ccc(NC(=O)c2c(Cl)cc(C)nc2C)cc1,-6%,?,0%,-11%,i
O=C(COC(=O)c1cc([N+](=O)[O-])ccc1N1CCOCC1)NCc1ccccc1,/,i,1%,/,i
Cc1ccc2nc(NC(=O)c3cccc(-c4cc5ccccc5oc4=O)c3)sc2c1,-2%,?,5%[38.3 µM],17%,i
CCCCC(=O)NC(c1ccco1)c1cc(Cl)c2cccnc2c1O (configuration not stated),?,?,5%,26%,?
CN(C)c1nc(SCCOC(=O)c2ccccc2)nc(N(C)C)n1,5%,?,11%[38.3 µM],5%,i
CC(=O)NC(Cc1ccc(I)cc1)C(=O)NCC(N)C(=O)c1ccccc1 (configuration not stated),/,/,1%,/,/
COCCCNC(=O)/C(C#N)=C/c1ccc(OCC(=O)O)c(OC)c1,-7%,i,1%,-6%,i
CCc1ccc(OCc2n[nH]c(=S)n2Cc2ccccc2)cc1,1%,i,3%,-1%,i
CCOC(=O)c1c(NC(=O)Cc2cccs2)sc(C)c1C,-5%,?,/,3.7µM*,i
Cc1ccc(/C=C2/CNC/C(=C/c3ccc(C)cc3)C2=O)cc1,4.6µM*,4.1µM*,0%,?,3.3µM*
Cc1cc2c(cc1C)CSC(c1ccccc1OC(=O)C(C)(C)C)SC2,7%,i,3%,12µM*,i
CN(C)c1cc[n+](CC(=O)c2ccc(-c3ccccc3)cc2)cc1,4%,i,25µM*,10%,?
